# Laboratory results taken from PubChem BioAssay.
# Records with an inconclusive call do not appear. The source made the active and inactive calls. Unless noted, the limit is not given here; nearly all actives have AC50 up to about 26 µM.
# Key:
# [1] = viability loss in pontine glioma line – cell-based, SU-DIPG-XVII, MIPE5.0, CellTiter-Glo, qHTS, dose response (AID 1347060); conditions: CellTiter-Glo ATP luminescence;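 as to AC50: cells exposed to compound for 48 hours before viability readout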
# [2] = viability loss in pontine glioma line – cell-based, SU-DIPG-XIII, MIPE5.0, CellTiter-Glo, qHTS, dose response (AID 1347064; cut-off not given, nearly all actives have AC50 up to about 23 µM;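 as to AC50: cells exposed to compound for 48 hours before the viability read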); conditions: CellTiter-Glo ATP luminescence
# [3] = viability loss in pontine glioma line – cell-based, SU-DIPG-XXV, MIPE5.0, CellTiter-Glo, qHTS, dose response (AID 1347065); conditions: CellTiter-Glo ATP luminescence;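 also: cells exposed to compound for 48 hours before ATP readout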
# [4] = JHH-DIPG-1 glioma cell viability, MIPE5.0 library, CellTiter-Glo luminescence, qHTS (AID 1347067); conditions: JHH-DIPG-1 glioma viability, CellTiter-Glo ATP luminescence;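 also: cells exposed to compound for 48 hours before readout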
# [5] = growth inhibition of DIPG cells – cell-based, MIPE5.0 library, qHTS (AID 1347068; cut-off not given, nearly all actives have IC50 up to about 30 µM;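 as to IC50: cells exposed to compound for 48 hours before viability readout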); conditions: SU-DIPG-XXV viability
SMILES,AC50 [1],AC50 [2],AC50 [3],AC50 [4],IC50 [5],outcome [1],outcome [5],outcome [2],outcome [3],outcome [4]
C=C1C(=O)O[C@H]2C[C@H](C)C(/C=C/C(C)=O)=CC[C@H]12,4.17 µM (active),2.63 µM (active),4.68 µM (active),3.32 µM (active),7.42 µM (active),,,,,
NC[C@@](O)(c1ccc(Cl)cc1)c1ccc(-c2cn[nH]c2)cc1,,18.6 µM (active),13.2 µM (active),26.3 µM (active),23.5 µM (active),inactive,,,,
CNCCn1c(=O)c2cc(OC)c(OC)cc2c2cnc3cc4c(cc3c21)OCO4,0.0215 µM (active),1.71 µM (active),1.52 µM (active),0.481 µM (active),,,inactive,,,
NS(=O)(=O)NCCNc1nonc1C(=Nc1ccc(F)c(Br)c1)NO,,,,,,inactive,inactive,inactive,inactive,inactive
COc1cc2c(cc1OCCCN1CCCC1)N=C(N)C21CCC1,,,,,,inactive,inactive,inactive,inactive,inactive
CN(C)C/C=C/C(=O)Nc1cccc(C(=O)Nc2cccc(Nc3ncc(Cl)c(-c4c[nH]c5ccccc45)n3)c2)c1,0.417 µM (active),0.332 µM (active),0.263 µM (active),0.468 µM (active),0.417 µM (active),,,,,
COC(=O)N(CC(=O)O)Cc1cccc(OCc2nc(-c3ccc(Cl)cc3)oc2C)c1,,,,,,inactive,inactive,inactive,inactive,inactive
CO[C@@H]1COCC[C@@H]1N[C@@H]1CC[C@@](C(=O)N2CCc3ncc(C(F)(F)F)cc3C2)(C(C)C)C1,,,,,,inactive,inactive,inactive,inactive,inactive
O=C(Nc1cc(Oc2cc(F)c(NC(=O)C3(C(=O)Nc4ccc(F)cc4)CC3)cc2F)ccn1)C1CC1,14.8 µM (active),13.2 µM (active),9.34 µM (active),13.2 µM (active),18.6 µM (active),,,,,
COc1cc(N2CCC(O)CC2)ccc1Nc1cc(Nc2ccccc2S(=O)(=O)C(C)C)c2cc[nH]c2n1,23.5 µM (active),10.5 µM (active),7.42 µM (active),16.6 µM (active),,,inactive,,,
Cc1c(-c2c(-c3ccc(F)o3)sc3ncnc(O[C@@H](Cc4ccccc4OCc4ccnn4CC(F)(F)F)C(=O)O)c23)ccc(OCCN2CCN(C)CC2)c1Cl,0.295 µM (active),6.61 µM (active),0.132 µM (active),3.32 µM (active),1.32 µM (active),,,,,
CN1CCN(c2ccc(C(=O)Nc3n[nH]c4ccc(Cc5cc(F)cc(F)c5)cc34)c(NC3CCOCC3)c2)CC1,2.09 µM (active),4.17 µM (active),2.35 µM (active),3.32 µM (active),5.25 µM (active),,,,,
COCCOc1cnc2ccn([C@H](C)c3nnc4c(F)cc(-c5cnn(C)c5)cn34)c(=O)c2c1,,,,,,inactive,inactive,inactive,inactive,inactive
OC1CCC(Oc2cccc3cnc(Nc4ccc5nc[nH]c5c4)nc23)CC1 (stereo not given),0.833 µM (active),2.09 µM (active),0.661 µM (active),1.32 µM (active),1.05 µM (active),,,,,
O=C1NC(=O)C(c2cnc3ccccn23)=C1c1cn2c3c(cc(F)cc13)CN(C(=O)N1CCCCC1)CC2,1.86 µM (active),16.6 µM (active),18.6 µM (active),20.9 µM (active),20.9 µM (active),,,,,
CNC(=O)Cn1cc(-c2ccc3c(c2)C(F)CC32NC(=O)N(CC(=O)N(Cc3ccc(F)cc3)[C@@H](C)C(F)(F)F)C2=O)cn1 (stereo not given in full),,,,,,inactive,inactive,inactive,inactive,inactive
CNC(=O)CCc1cc(-c2ccc(-c3ccc(C(F)(F)F)cc3)cc2)n(-c2ccc(N3CCNCC3)cc2)n1,5.25 µM (active),7.42 µM (active),2.63 µM (active),3.72 µM (active),9.34 µM (active),,,,,
CN1CC[C@@H](NC(=O)Nc2ccc(C#N)cc2)C[C@@H]1c1nc2ccccc2[nH]1,,,,,,inactive,inactive,inactive,inactive,inactive
CCc1c(-c2ccccc2C)nc2c(C#N)c[nH]n2c1=O,,,,,,inactive,inactive,inactive,inactive,inactive
CCc1cc(C(N)=O)ccc1-n1nc(C(C)C)c2c(-n3cnc(-c4cnn(C)c4)c3)ccnc21,1.86 µM (active),3.72 µM (active),1.86 µM (active),3.32 µM (active),3.32 µM (active),,,,,
C=C1C[C@@H]2CC[C@@]34C[C@H]5O[C@H]6[C@@H](O3)[C@H]3O[C@H](CC[C@@H]3O[C@H]6[C@H]5O4)CC(=O)C[C@@H]3[C@@H](OC)[C@@H](C[C@H](O)CN)O[C@H]3C[C@H]3O[C@@H](CC[C@@H]1O2)C[C@@H](C)C3=C,0.0027 µM (active),0.0428 µM (active),0.00121 µM (active),0.00959 µM (active),0.00959 µM (active),,,,,
Cc1[nH]c(/C=C2\C(=O)Nc3ccc(F)cc32)c(C)c1C(=O)NC[C@H](O)CN1CCOCC1,13.2 µM (active),18.6 µM (active),7.42 µM (active),16.6 µM (active),,,inactive,,,

SMILES,AC50 [1],AC50 [2],AC50 [3],AC50 [4],IC50 [5],outcome [1],outcome [5],outcome [2],outcome [3],outcome [4]
O=C(Nc1cnn2ccc(N3CCC[C@@H]3c3cc(F)ccc3F)nc12)N1CC[C@H](O)C1,,,,,,inactive,inactive,inactive,inactive,inactive
CC(=O)c1ccc2c(c1)c1cc(C(C)=O)ccc1n2CCNC(C)C,2.95 µM (active),4.68 µM (active),3.32 µM (active),2.63 µM (active),5.9 µM (active),,,,,
CCOc1ccc(-n2c([C@@H](C)N(Cc3cccnc3)C(=O)Cc3ccc(F)c(C(F)(F)F)c3)nc3ncccc3c2=O)cc1,,,,,,inactive,inactive,inactive,inactive,inactive
COC[C@@H](c1ccc(C(F)(F)F)cc1)N1CCN(C2(C)CCN(C(=O)c3c(C)ncnc3C)CC2)C[C@@H]1C,,,,,,inactive,inactive,inactive,inactive,inactive
CN1C(=O)[C@@H](NC(=O)c2cc(Cc3ccccc3)on2)COc2ccccc21,,,,,,inactive,inactive,inactive,inactive,inactive
CC(C)c1c2cc(-c3ccnc(NC4CCC(NC5CCOCC5)CC4)n3)ccc2nn1C (stereo not given),0.417 µM (active),0.372 µM (active),0.468 µM (active),0.417 µM (active),0.525 µM (active),,,,,
Cc1[nH]c(/C=C2\C(=O)Nc3ccc(F)cc32)c(C)c1C(=O)NCCN1CCCC1,12.9 µM (active),7.23 µM (active),6.45 µM (active),10.2 µM (active),,,inactive,,,
CNC(=O)c1ccc(Nc2ncc(C(F)(F)F)c(NCc3nccnc3N(C)S(C)(=O)=O)n2)cc1,4.68 µM (active),5.25 µM (active),3.72 µM (active),4.68 µM (active),2.35 µM (active),,,,,
CC[C@]12C=CCN3CC[C@@]4(c5cc([C@@]6(C(=O)OC)CC7C[C@@H](C(C)(F)F)CN(Cc8c6[nH]c6ccccc86)C7)c(OC)cc5N(C)[C@H]4[C@@](O)(C(=O)OC)[C@@H]1OC(C)=O)[C@@H]32 (stereo not given in full),0.148 µM (active),1.05 µM (active),0.132 µM (active),0.235 µM (active),0.742 µM (active),,,,,
O=C1CC[C@H](N2Cc3c(OCc4ccc(CN5CCOCC5)cc4)cccc3C2=O)C(=O)N1,,,,,,inactive,inactive,inactive,inactive,inactive
O=C(CCCCCCC(=O)N/N=C/c1ccc(N(c2ccccc2)c2ccccc2)cc1)NO,20.9 µM (active),20.9 µM (active),14.8 µM (active),11.8 µM (active),,,inactive,,,
Cc1cc2cc(Oc3ccnc(Nc4cccc(CS(=O)(=O)NCCN(C)C)c4)n3)ccc2[nH]1,4.68 µM (active),8.33 µM (active),5.9 µM (active),20.9 µM (active),18.6 µM (active),,,,,
O=C(/C=C\n1cnc(-c2cc(C(F)(F)F)cc(C(F)(F)F)c2)n1)NNc1cnccn1,1.66 µM (active),16.6 µM (active),4.17 µM (active),16.6 µM (active),14.8 µM (active),,,,,
CN1CCN(Cc2ccc(Nc3ncc(Cl)c(Nc4ccccc4S(=O)(=O)N(C)C)n3)cc2)CC1,0.191 µM (active),0.241 µM (active),0.135 µM (active),0.382 µM (active),0.382 µM (active),,,,,
[2H]c1nc(C)nc([2H])c1-c1cc(NC[C@@H](C)c2cccc3c(C(=O)NC)ccnc23)ncn1,,,,,,inactive,inactive,inactive,inactive,inactive
OC1CCC([C@H](O)C[C@H]2c3c(F)cccc3-c3cncn32)CC1 (stereo not given in full),,,,,,inactive,inactive,inactive,inactive,inactive
Cc1ccc(NC(=O)Nc2nnc(Sc3ncnc4cc(OCCCN5CCOCC5)ccc34)s2)cc1,2.95 µM (active),2.63 µM (active),1.86 µM (active),2.35 µM (active),,,inactive,,,
CC(C)N(CCCNC(=O)Nc1ccc(C(C)(C)C)cc1)C[C@H]1O[C@@H](n2ccc3c(N)ncnc32)[C@H](O)[C@@H]1O,,,,,,inactive,inactive,inactive,inactive,inactive
CN(C)C/C=C/C(=O)Nc1ccc(C(=O)N2CCC[C@@H](Nc3ncc(Cl)c(-c4c[nH]c5ccccc45)n3)C2)cc1,0.59 µM (active),0.295 µM (active),0.235 µM (active),0.332 µM (active),0.833 µM (active),,,,,
COc1cc(N2CCC(N3CCN(C)CC3)CC2)ccc1Nc1ncc(Cl)c(Nc2ccccc2P(C)(C)=O)n1,0.105 µM (active),0.332 µM (active),0.186 µM (active),1.18 µM (active),1.05 µM (active),,,,,
CN1CCN(c2ccc3nc(-c4cc(C(C)(C)C)c(OCCCC(=O)NCCCN=[N+]=[N-])c(C(C)(C)C)c4)[nH]c3c2)CC1,10.5 µM (active),13.2 µM (active),7.42 µM (active),11.8 µM (active),9.34 µM (active),,,,,
CCCC(CCC)C(=O)Nc1ccn([C@@H]2O[C@H](CO)[C@@H](O)C2(F)F)c(=O)n1,4.68 µM (active),,,,,,inactive,inactive,inactive,inactive
